PubChem BioAssay
Activity calls are given as the source filed them.

Experiments:
[1] = small molecules captured by biotinylated probe aFSTL3 – biochemical, small-molecule microarray, fluorescence 635/667, stem cell growth factor project, primary screen (AID 1064); details: higher = more signal;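 also: measures binding of the biotinylated anti-FSTL3 antibody to printed compounds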
[2] = binders from COS7 lysate, DM2A8 probe, primary screen, torsin A project, cell lysate, small-molecule microarray, fluorescence 635/667 (AID 1065); details: higher = more signal, COS7 lysate expressing mutant human TOR1A
[3] = small molecules captured by biotinylated probe aFGF2 – biochemical, small-molecule microarray, fluorescence 635/667, stem cell growth factor project, primary screen (AID 1067); details: higher = more signal;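 also: measures binding of biotinylated aFGF2 protein to printed compounds on slides; z-score merges feature fluorescence and signal-to-noise across triplicate slides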
[4] = small molecules captured by biotinylated probe aFGF10 – biochemical, small-molecule microarray, fluorescence 635/667, stem cell growth factor project, primary screen (AID 1071); details: higher = more signal;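 also: score merges 667 nm spot intensity and signal to noise from triplicate slides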
[5] = molecular target: Neurogenic locus notch homolog protein 2 (Homo sapiens) (UniProt Q04721); assay: small molecules binding Notch2 protein – biochemical, small-molecule microarray, 635 nm fluorescence, stem cell growth factors, primary screen (AID 1073); details: higher = more signal
[6] = molecular target: Pro-neuregulin-1, membrane-bound isoform (Homo sapiens) (UniProt Q02297); assay: small molecules binding neuregulin-1 protein – biochemical, small-molecule microarray, fluorescence 635/667, psychiatric disease protein project, primary screen (AID 1075); details: NRG1 binding, 635 nm fluorescence, higher = more signal;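 also: score combines 667 nm spot fluorescence with signal to noise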
Pro-neuregulin-1, membrane-bound isoform (Homo sapiens), sequence (Q02297 whole entry, looked up, the tested form may be a part, canonical isoform): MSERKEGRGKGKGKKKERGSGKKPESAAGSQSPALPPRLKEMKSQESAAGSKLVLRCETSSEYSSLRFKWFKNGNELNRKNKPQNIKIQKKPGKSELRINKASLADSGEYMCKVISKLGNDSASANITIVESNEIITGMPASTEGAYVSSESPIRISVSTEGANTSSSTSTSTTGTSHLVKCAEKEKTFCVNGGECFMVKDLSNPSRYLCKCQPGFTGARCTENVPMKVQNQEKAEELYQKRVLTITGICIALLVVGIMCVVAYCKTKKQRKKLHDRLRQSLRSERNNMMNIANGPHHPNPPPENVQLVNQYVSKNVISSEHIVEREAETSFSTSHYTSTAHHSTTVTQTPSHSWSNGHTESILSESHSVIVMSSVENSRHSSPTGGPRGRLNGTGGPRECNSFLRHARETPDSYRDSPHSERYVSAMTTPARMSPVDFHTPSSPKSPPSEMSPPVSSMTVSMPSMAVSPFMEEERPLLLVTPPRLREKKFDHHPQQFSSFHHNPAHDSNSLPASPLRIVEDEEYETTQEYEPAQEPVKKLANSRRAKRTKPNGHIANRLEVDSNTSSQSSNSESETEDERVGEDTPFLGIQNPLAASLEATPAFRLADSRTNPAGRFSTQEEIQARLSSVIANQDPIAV

[7] = system: Neuregulin-1 EGF-like domain; assay: small molecules binding NRG1 EGF domain – biochemical, small-molecule microarray, 635 nm fluorescence, primary screen (AID 1081); details: higher = more signal;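 also: binding of the protein to compounds printed on small-molecule microarray slides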
[8] = FRG1 expression reporter modulators in myotubes – cell-based, C2C12 myotubes, firefly/Renilla luciferase, luminescence, FRG1 inhibition for FSHD, primary screen (AID 1084); details: FRG1 promoter luciferase, higher = more signal, called active from +8 up or from −8 down
[9] = small molecules captured by biotinylated probe aFST – biochemical, small-molecule microarray, fluorescence 635/667, stem cell growth factor project, primary screen (AID 1086); details: higher = more signal;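 also: score merges 667 nm fluorescence with signal-to-noise of each printed compound spot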
[10] = binders of probe aHhip on microarray, primary screen, stem cell growth factor project, biochemical, small-molecule microarray, fluorescence 635/667 (AID 1087); details: higher = more signal;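 also: score merges spot fluorescence at 667nm with spot signal to noise ratio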
[11] = system: PRMT1 (protein arginine N-methyltransferase 1); assay: small molecules binding arginine methyltransferase PRMT1 – biochemical, small-molecule microarray, 635 nm fluorescence, primary screen (AID 1088); details: higher = more signal;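 also: binding of Prmt1 protein to compounds spotted on small-molecule microarray slides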
[12] = growth effects on S. cerevisiae YJM789 – YJM789 clinical isolate, OD600, 24 h, basal, primary screen (AID 1089); details: higher = more signal, called active from +8 up or from −8 down;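 also: growth of clinical yeast isolate S. cerevisiae YJM 789 seeded 1000 cells per well; test concentration not given here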
[13] = S. pombe growth modifiers, basal conditions – strain 972, OD600, 24 h, no modulator, primary screen (AID 1090);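 also: basal condition with compound alone and no growth modifier present; test concentration not given here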; details: S. pombe 972 growth, higher = more signal, called active from +8 up or from −8 down
[14] = budding yeast growth modifiers under rapamycin – strain BY4716, OD600, 96 h, primary screen (AID 1091); also: test concentration not given here; details: S. cerevisiae BY4716 + rapamycin, higher = more signal, called active from +8 up or from −8 down
[15] = molecular target: Torsin-1A-interacting protein 2 (Homo sapiens) (UniProt Q8NFQ8); assay: small molecules binding lysate-expressed LULL1 – cell lysate, human LULL1 lysate, 635/667 nm fluorescence, primary screen (AID 1092); details: small-molecule microarray, hLULL1 lysate binding, 635 nm fluorescence; higher = more signal;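 also: probe is lysate of COS7 cells overexpressing human LULL1; score merges per-feature 667 nm fluorescence with signal-to-noise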
Torsin-1A-interacting protein 2 (Homo sapiens), sequence (Q8NFQ8 whole entry, looked up): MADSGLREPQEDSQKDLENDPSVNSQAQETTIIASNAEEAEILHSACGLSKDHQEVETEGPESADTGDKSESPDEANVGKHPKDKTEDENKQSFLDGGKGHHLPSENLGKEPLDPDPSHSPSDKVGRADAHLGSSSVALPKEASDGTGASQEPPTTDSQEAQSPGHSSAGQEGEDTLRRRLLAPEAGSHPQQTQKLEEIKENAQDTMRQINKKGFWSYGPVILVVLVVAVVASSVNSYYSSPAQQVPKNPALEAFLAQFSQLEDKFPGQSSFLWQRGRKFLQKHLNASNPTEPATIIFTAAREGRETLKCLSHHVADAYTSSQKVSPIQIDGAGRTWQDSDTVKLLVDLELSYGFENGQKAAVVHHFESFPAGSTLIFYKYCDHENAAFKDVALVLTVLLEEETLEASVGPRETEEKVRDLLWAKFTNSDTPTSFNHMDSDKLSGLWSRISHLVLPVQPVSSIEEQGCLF

[16] = optical density change of DRC41 E. coli – strain DRC41, OD650, 24 h, E. coli filamentation project, primary screen (AID 1093);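 also: MC1000 strain lacking acrAB efflux and sulA so SOS filamentation is blocked; test concentration not given here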; details: E. coli DRC41 growth, higher = more signal, called active from +8 up or from −8 down
[17] = probe aLefty2 binding to arrayed compounds – biochemical, biotinylated probe, 635/667 nm fluorescence, primary screen (AID 1094); details: small-molecule microarray, higher = more signal;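 also: score merges spot fluorescence near 667 nm with spot signal-to-noise ratio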
[18] = system: Noggin (protein binding on small-molecule microarray); assay: small molecules binding Noggin protein – biochemical, 635/667 nm fluorescence, primary screen (AID 1095); details: 635 nm fluorescence, higher = more signal;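 also: score merges 667 nm feature fluorescence with signal to noise over triplicate slides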
[19] = molecular target: Neurogenic locus notch homolog protein 3 (Homo sapiens) (UniProt Q9UM47); assay: small molecules binding NOTCH3 protein – biochemical, 635/667 nm fluorescence, primary screen (AID 1096); details: small-molecule microarray, 635 nm fluorescence, higher = more signal
Neurogenic locus notch homolog protein 3 (Homo sapiens), sequence (Q9UM47 whole entry, looked up): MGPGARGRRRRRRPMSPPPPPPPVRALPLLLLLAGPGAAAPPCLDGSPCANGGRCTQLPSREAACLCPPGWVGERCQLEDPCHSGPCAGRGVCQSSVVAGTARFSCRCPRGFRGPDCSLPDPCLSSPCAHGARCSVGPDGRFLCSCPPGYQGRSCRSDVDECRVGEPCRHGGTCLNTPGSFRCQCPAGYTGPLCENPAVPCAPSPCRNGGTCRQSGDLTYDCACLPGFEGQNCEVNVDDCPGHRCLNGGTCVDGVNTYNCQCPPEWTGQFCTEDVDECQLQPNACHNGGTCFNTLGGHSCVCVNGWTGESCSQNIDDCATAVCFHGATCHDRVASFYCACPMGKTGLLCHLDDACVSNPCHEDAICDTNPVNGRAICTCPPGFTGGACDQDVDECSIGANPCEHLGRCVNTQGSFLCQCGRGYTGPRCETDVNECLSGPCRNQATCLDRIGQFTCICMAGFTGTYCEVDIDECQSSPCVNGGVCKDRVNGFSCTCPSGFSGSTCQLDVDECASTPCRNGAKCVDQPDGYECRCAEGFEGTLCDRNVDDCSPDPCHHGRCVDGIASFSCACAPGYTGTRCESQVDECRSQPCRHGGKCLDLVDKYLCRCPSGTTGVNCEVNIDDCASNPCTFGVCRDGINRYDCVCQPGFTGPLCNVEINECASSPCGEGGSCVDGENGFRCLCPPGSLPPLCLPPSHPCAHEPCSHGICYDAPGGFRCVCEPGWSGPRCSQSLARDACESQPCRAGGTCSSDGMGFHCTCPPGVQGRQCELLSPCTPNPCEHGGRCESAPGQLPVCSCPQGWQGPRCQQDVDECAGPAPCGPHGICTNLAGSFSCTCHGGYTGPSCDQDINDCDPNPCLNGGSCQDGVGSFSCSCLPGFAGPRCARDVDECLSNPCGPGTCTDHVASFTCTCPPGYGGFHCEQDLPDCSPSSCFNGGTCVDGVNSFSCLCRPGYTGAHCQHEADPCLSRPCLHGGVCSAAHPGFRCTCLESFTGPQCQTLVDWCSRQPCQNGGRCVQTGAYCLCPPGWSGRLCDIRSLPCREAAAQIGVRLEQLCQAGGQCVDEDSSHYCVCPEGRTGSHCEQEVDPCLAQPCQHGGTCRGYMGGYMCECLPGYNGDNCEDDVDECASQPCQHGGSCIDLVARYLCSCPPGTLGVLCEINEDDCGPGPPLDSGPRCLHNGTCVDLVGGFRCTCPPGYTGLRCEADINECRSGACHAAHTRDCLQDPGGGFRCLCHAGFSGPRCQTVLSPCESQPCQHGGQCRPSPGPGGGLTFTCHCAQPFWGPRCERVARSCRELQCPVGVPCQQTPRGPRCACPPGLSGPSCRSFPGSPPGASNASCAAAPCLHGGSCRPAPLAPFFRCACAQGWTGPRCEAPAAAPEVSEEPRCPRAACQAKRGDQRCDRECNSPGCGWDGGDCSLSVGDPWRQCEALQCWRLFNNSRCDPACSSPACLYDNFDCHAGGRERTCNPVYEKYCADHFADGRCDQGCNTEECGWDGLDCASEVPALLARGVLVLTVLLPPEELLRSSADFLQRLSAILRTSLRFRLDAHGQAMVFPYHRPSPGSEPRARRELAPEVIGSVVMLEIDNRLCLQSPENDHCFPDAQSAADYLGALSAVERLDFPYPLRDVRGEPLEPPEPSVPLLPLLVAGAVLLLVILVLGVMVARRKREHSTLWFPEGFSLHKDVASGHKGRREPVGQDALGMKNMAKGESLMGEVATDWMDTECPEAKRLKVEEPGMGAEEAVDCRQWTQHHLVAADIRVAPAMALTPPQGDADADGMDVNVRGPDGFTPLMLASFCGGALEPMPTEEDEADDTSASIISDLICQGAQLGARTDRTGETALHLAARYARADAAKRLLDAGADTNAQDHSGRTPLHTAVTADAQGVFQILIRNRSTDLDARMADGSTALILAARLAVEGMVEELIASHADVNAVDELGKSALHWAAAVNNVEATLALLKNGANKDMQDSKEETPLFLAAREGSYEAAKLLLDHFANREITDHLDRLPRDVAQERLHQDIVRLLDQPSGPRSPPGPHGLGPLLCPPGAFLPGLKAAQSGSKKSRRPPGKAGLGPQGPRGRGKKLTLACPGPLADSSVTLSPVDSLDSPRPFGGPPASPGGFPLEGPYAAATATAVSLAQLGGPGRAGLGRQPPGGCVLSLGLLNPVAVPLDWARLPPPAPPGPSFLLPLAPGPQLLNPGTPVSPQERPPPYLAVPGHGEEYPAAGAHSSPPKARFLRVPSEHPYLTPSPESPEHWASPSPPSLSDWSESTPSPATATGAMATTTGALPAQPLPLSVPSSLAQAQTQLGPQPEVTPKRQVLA

[20] = probe aEGFR binding to arrayed compounds – biochemical, biotinylated probe, 635/667 nm fluorescence, primary screen (AID 1097); details: small-molecule microarray, higher = more signal;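 also: probe is a biotinylated anti-EGFR antibody binding compounds printed on slides; score combines fluorescence near 667 nm and signal to noise of each spot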

Compound | composite z-score [1] | composite z-score [2] | composite z-score [3] | composite z-score [4] | composite z-score [5] | composite z-score [6] | composite z-score [7] | z-score [8] | composite z-score [9] | composite z-score [10] | composite z-score [11] | z-score [12] | z-score [13] | z-score [14] | composite z-score [15] | z-score [16] | composite z-score [17] | composite z-score [18] | composite z-score [19] | composite z-score [20]
C=CCNC(=O)[C@H]1[C@@H]2C(=O)O[C@@H](c3ccccc3)[C@@H](c3ccccc3)N2[C@@H](c2ccc(O)cc2)[C@]12C(=O)Nc1ccc(C#CC3=CCCCC3)cc12 | -0.713 | 2.01 | -0.0449 | 0.447 | 0.706 | 0.0212 | 1.18 | -0.195 (inactive) | -0.166 | 0.199 | 1.42 | 1.51 (inactive) | 0.614 (inactive) | 1.98 (inactive) | 1.54 | -0.197 (inactive) | 0.384 | 1 | 0.758 | -0.17
C=CCC(OC(C)=O)[C@@H]1[C@@H](N(Cc2cccc3ccccc23)C(=O)c2ccc(C)cc2)c2cc(OCCCO)ccc2N1C(=O)c1ccc2ccccc2n1 (stereo not given in full) | -0.0635 | 0.552 | 0.01 | 0.238 | -0.327 | -0.157 | 0.0751 | -1.44 (inactive) | 0.223 | 0.386 | 0.56 | -2.04 (inactive) | 0.378 (inactive) | -0.6 (inactive) | 0.563 | 1.21 (inactive) | 0.0748 | 0.708 | 0.209 | -0.0437
COc1ccccc1CN1C(=O)c2ccccc2[C@@H](C(=O)NCCCN(C)C)[C@@H]1c1ccc(CO)cc1 | -0.192 | 0.132 | -0.161 | 0.461 | -0.203 | 0.648 | 0.695 | -3.53 (inactive) | 0.0644 | -0.266 | -1.06 | -0.376 (inactive) | -2.26 (inactive) | -1.63 (inactive) | -1.07 | 0.874 (inactive) | -0.135 | -0.649 | -0.784 | -0.111
C=CCN1C(=O)[C@]2(O[C@H](CCn3cc([C@H](O)c4ccccc4)nn3)[C@@H]([Si](C)(C)c3ccc(OC)cc3)[C@@H]2C)c2cc(N3C(=O)c4cccc5cccc3c45)ccc21 | -0.144 | -0.111 | -0.085 | 0.73 | -0.0893 | 1.07 | 0.76 | -1.84 (inactive) | -0.516 | -0.256 | 0.755 | -0.055 (inactive) | 1.06 (inactive) | 1.21 (inactive) | 0.6 | 0.374 (inactive) | -0.217 | 0.624 | 0.232 | -0.28
COc1ccc(CCNC(=O)[C@@H]2c3ccccc3C(=O)N(CC34CC5CC(CC(C5)C3)C4)[C@H]2c2ccc(CO)cc2)cc1 | -0.227 | 0.0668 | 0.257 | 0.239 | 0.703 | 1.09 | 1.24 | -1.89 (inactive) | -0.0095 | 0.0972 | 1.12 | -0.543 (inactive) | -0.817 (inactive) | -0.13 (inactive) | 2.45 | 0.573 (inactive) | -0.297 | 1.92 | 1.06 | -0.0828
COc1ccc([Si](C)(C)[C@@H]2[C@@H](CCO)O[C@]3(C(=O)N(Cc4ccccc4)c4ccc(N5C(=O)c6ccccc6Oc6ccccc65)cc43)[C@H]2C)cc1 | -0.0276 | -0.662 | -0.0962 | 0.379 | -0.236 | 0.992 | 0.671 | 0.816 (inactive) | -0.089 | -0.284 | 0.182 | 1.32 (inactive) | 0.381 (inactive) | 8.27 (active) | 1.21 | 1.13 (inactive) | -0.136 | 0.245 | 0.057 | -0.19
COc1ccccc1CN1C(=O)c2ccccc2[C@](Cc2ccccc2I)(C(=O)NCCCN(C)C)[C@@H]1c1ccc(CO)cc1 | -0.967 | -0.501 | -0.116 | 0.483 | 0.452 | 0.683 | 1.19 | -3.16 (inactive) | -0.0929 | -0.37 | 1.4 | 0.404 (inactive) | -20.1 (active) | -2.96 (inactive) | 3.04 | -5.17 (inactive) | -0.305 | 0.134 | 0.591 | -0.355
CCCC[C@@H]1C[C@H]1[C@@H](NC(=O)c1ccc(C(F)(F)F)cc1)c1ccc(C(=O)OC)cc1 | 1.54 | 2.4 | 0.589 | 0.769 | 0.587 | 0.311 | 0.0521 | -2.69 (inactive) | 0.568 | 2.46 | 0.715 | 0.119 (inactive) | -3.29 (inactive) | -0.898 (inactive) | 0.888 | 0.255 (inactive) | 0.293 | 0.747 | 0.812 | 0.695
CC(C)C(=C=CC[C@@H](O)c1ccccc1OCCO)C[C@@H](O)c1cc(Cl)cc(Cl)c1O | -0.667 | 1.84 | -0.076 | 0.961 | 1.16 | 1.48 | 1.19 | -1.95 (inactive) | 0.704 | -0.0296 | 1.54 | -0.0964 (inactive) | -1.46 (inactive) | -0.443 (inactive) | 2.7 | -0.101 (inactive) | -0.108 | 1.67 | 1.09 | 0.0182
COCCOC(=O)N1C(=O)[C@@]2(c3ccccc31)[C@H](C(N)=O)[C@H]1C(=O)O[C@H](c3ccccc3)[C@H](c3ccccc3)N1[C@@H]2c1ccc(OCCO)cc1 | -0.4 | 1.06 | 0.0445 | 0.257 | 0.995 | 1.59 | 1.21 | 0.341 (inactive) | 0.239 | 0.0854 | 1.54 | 2.25 (inactive) | 0.601 (inactive) | 4.25 (inactive) | 2.58 | 0.935 (inactive) | -0.0862 | 1.61 | 1.14 | -0.132
